# MCF10A rereplic: A quantitative high throughput screen for small molecules that induce DNA re-replication in MCF 10a normal breast cells. MCF 10A DNA re-replication, Hoechst nuclear intensity, 48 h. Potency, µM (titrated, usually from 46.1 µM), for the others: at the highest dose activity, positive = re-replication, hits mostly activators. 350,000 tested, 2.9% active; further: % of control where 0% means no effect; nearly all actives have a fitted effect of over 50% in size
# ELG1 repair inh: qHTS screen for small molecules that inhibit ELG1-dependent DNA repair in human embryonic kidney (HEK293T) cells expressing luciferase-tagged ELG1; 330,000 tested, 2.3% active; AID 504467, 2011; Potency, µM (highest dose often 46.1 µM), without a hit: top-dose activity change, negative = inhibition, most hits filed as inhibitors; HEK293T ELG1-luciferase reporter, luminescence, 16 h; DNA damage induced by 5-fluorouridine; further: on the % scale 0 is the no-effect control and ±100 the full control effect; nearly all actives have a fitted effect of over 55% in size
#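 Luminescence from the luciferase reporter, measured 30 min after ONE-Glo reagent at room temperature, was the read-out. Beforehand, 2,000 cells per well were exposed for 16 hr at 37 °C to 5-fluorouridine together with compound or vehicle.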
# SW480 rereplic: A quantitative high throughput screen for small molecules that induce DNA re-replication in SW480 colon adenocarcinoma cells | AID 624297, 2012 | SW480 DNA re-replication, Hoechst DNA content imaging, 48 h | Potency, µM (doses to about 46.1 µM), for inactives: top-dose re-replication activation, usual class: activators | 340,000 tested, 1.8% active; further: % of control where 0% means no effect; nearly all actives have a fitted effect of over 55% in size
#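 Cells (250 per well) received 23 nL compound or DMSO by pin tool and were kept 48 hr at 37 C, 5% CO2. Nuclei were then stained with Hoechst for 40 min and scanned for DNA content.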
# KB-3-1 tox: qHTS assay for MDR1-selective chemotherapeutics: Primary screen using the parental adenocarcinoma cell KB-3-1; 400,000 tested, 1.4% active; Potency, µM (highest dose often 46.1 µM), usual class: cytotoxic; KB-3-1 viability, CellTiter-Glo ATP luminescence, 72 h; further: on the % scale 0 is the no-effect control and ±100 the full control effect; nearly all actives have a fitted effect of over 60% in size
#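 Cells are dispensed, compounds pinned in, plates held at 37 °C for 72 h, then CellTiter-Glo is added and luminescence read after 10 minutes. Cell line: parental KB-3-1 in phenol-red-free DMEM, 10% FBS.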
# KB-V1 cytotox: qHTS assay for MDR1-selective chemotherapeutics: Primary screen using the drug-selected MDR subline cells KB-V1; KB-V1 MDR cells viability, CellTiter-Glo, 72 h; Potency, µM (top dose mostly 46.1 µM), actives largely listed as cytotoxic; 400,000 tested, 3.4% active; further: on the % scale 0 is the no-effect control and ±100 the full control effect; nearly all actives have a fitted effect of over 60% in size
#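 Readout: CellTiter-Glo luminescence, 10 min after addition. Cells: KB-V1 MDR subline, 72 h at 37 degrees C with compound. Analysis: corrected, normalized data fitted to concentration-effect curves.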
# The depositor's hits bear a star; i = inactive; ? = inconclusive; . = no result shown; ! = not confirmed by another sample. Sampled rows, rich in hits. Any-hit rate of the full collection: about 8.2%. The call rests on the fitted dose curve; in most records, active means well fitted curve in the direction sought with a large enough effect; inconclusive means small, poorly fitted or top-dose-only effect, or another doubt; inactive means no such curve, though single readings can be large; an effect the other way counts as inactive or inconclusive. Potency means the concentration at half of the fitted maximal effect.
SMILES,MCF10A rereplic,ELG1 repair inh,SW480 rereplic,KB-3-1 tox,KB-V1 cytotox
COc1ccc(NC(=O)CCOc2cc(C)ccc2C)cc1S(=O)(=O)N1CCCCC1,?,23µM*,1%,?,?
CCOC(=O)c1ccc(NC(=O)c2sc3nc4c(cc3c2N)N2CCC4CC2)cc1,.,.,.,i,i
O=P(Oc1ccccc1)(Oc1ccccc1)C(Nc1ccccc1)c1ccccc1 (centres undefined),?,21µM*,18%,?,13µM*
COc1ccc(C2NCc3ccc4c(c3-n3cccc32)OCO4)cc1O (centres undefined),4.1µM*,-14%,3.3µM*,1.3µM*,?
O=C(Cn1c(=O)oc2cc(S(=O)(=O)N3CCCC3)ccc21)Nc1cccc(C(F)(F)F)c1,?,27%,35%,i,i
CC(C)CCCn1c(O)c(/C=C2/C=CC=N2)c(=O)[nH]c1=O,18µM*,?,13µM*,16µM*,?
Cc1cccn2c(=O)c3c(nc12)N1CCCCCC1C1(C3)C(=O)N(C)C(=O)N(C)C1=O (centres undefined),5%,15%,1%,i,i
CC(C)COC(=O)OCN1C(=O)CN(CCN2CC(=O)N(COC(=O)OCC(C)C)C(=O)C2)CC1=O,?,2%,?,i,i
C[C@H](CO)N1C[C@H](C)[C@H](CN(C)S(=O)(=O)c2ccccc2)Oc2ccc(NC(=O)NC3CCCCC3)cc2CC1=O,?,10%,18%,i,i
COc1ccc(-c2nc(CSCC(=O)N3CCC4(CC3)OCCO4)c(C)o2)cc1OC,4%,?,7%,i,?
CCOC(=O)c1c(C=O)c2ccccc2n1Cc1ccccc1,?,-7%,?,?,21µM*
COC(=O)[C@]12OC[C@]34C([C@@H](O)[C@@H]1O)[C@]1(C)CC(=O)C(O)=C(C)[C@@H]1C[C@H]3OC(=O)[C@H](O)[C@@H]24 (some centres undefined),15µM*,?,-64%,?,i
CC1=Nc2ccccc2/C1=C/c1c(O)n(C)c(=O)[nH]c1=O,2%,-20%,-2%,i,i
COc1cc(CC2C(=O)N(C)C(=O)N(C)C2=O)ccc1OCc1ccccc1,5.2µM*,?,?,i,?
O=C1CC(c2ccc(C(F)(F)F)cc2)c2c(c3ccccc3oc2=O)O1 (centres undefined),.,.,.,i,i
Cc1ccc(S(=O)(=O)N2CCCCC2)cc1NC(=O)CSc1ncnc2ccccc12,?,?,?,i,16µM*
CCOc1ccc(NC(=S)NC2CC3CCC(C2)N3Cc2ccco2)cc1 (centres undefined),-42%,-10%,-6%,i,i
Cc1cccc(-n2c(/C=C/c3cccc4ccccc34)nc3ccccc3c2=O)c1,.,.,.,i,?
CN1CCN(c2ccc([N+](=O)[O-])c3no[n+]([O-])c23)CC1,2.3µM*,3.3µM*,?,?,?
C#CCOc1ccc2c(c1)c(C(C)=O)c(C)n2Cc1ccccc1,?,21µM*,-4%,i,i
CCN(CC)C1=NC(=[N+](CC)CC)c2ccccc21,?,-11%,?,10µM*,i
CCOP(=O)(OCC)/C(C#N)=C/c1ccc(-c2ccc(F)cc2F)o1,0%,?,6%,i,i
CN1CCc2nc(N)c(C#N)c(-c3ccccc3)c2C1,0%,-8%,-13%,i,i
Cc1nnc(NC(=O)c2cccn(Cc3ccc(Cl)cc3)c2=O)s1,.,.,.,i,i
COC(=O)C1CN(C#N)N(c2ccc(Cl)cc2)C12c1ccccc1-c1ccccc12 (centres undefined),7.1µM*,5.8µM*,3.3µM*,5.2µM*,12µM*
CCN(c1ccc(C)cc1C)S(=O)(=O)c1nnc(NC(=O)c2ccco2)s1,21µM*,5%,?,i,i
COc1cc(OC)c(/C=C2\C(=O)Nc3ccccc32)c(OC)c1,5.2µM*,?,12µM*,4.1µM*,8.2µM*

# Screens: PubChem BioAssay, National Center for Advancing Translational Sciences (NCATS)
